We go through 25 compounds from PubChem BioAssay AID463173 (ICCB-Longwood Screening Facility, Harvard Medical School, 2010).

Molecules are shown by their SMILES. Hit rate of the full screen: of about 52,000 compounds, about 1,700 (3.3%) were called active. This excerpt belongs to a sample that is enriched for actives. A number with no mark means an inactive call. No stated cut-off is given here; in the data, active means survival mostly below about 52% (no sharp cut-off); inactive means mostly above about 56%.

This assay deals with Wild type. Nature of the assay: S. aureus survival, RN4220 and DeltatarO strains – OD600, teichoic acid synthesis inhibitors, primary screen (AID 463173). To be noted: S. aureus RN4220 wild type/DeltatarO growth, OD600, 18 h, stronger effect = lower value, screened at 18.75 µg/mL (by protocol).
For `CCOC(=O)c1nnn(C(CC)C(=O)Nc2ccc(F)cc2)c1C(=O)OCC` (stereo not given), the survival was 99%. Regarding `Cc1cccc(NC(=O)CSc2nc3ccccc3nc2N2CCCCC2)c1C`, the survival was 70%. To `CCC(C(=O)NCCc1ccc(OC)c(OC)c1)n1nc(C)c2sc3ccccc3c2c1=O` (stereo not given) belongs 79%; to `COc1ccc(C(=O)Nc2ccc(N3CCN(c4ccccc4)CC3)c(C(=O)O)c2)cc1`, 83%. As for `Cc1nn2c(-c3cccc(NC(=O)c4ccc(Cl)cc4)c3)nnc2c2ccccc12`, the survival was 113%. In the case of `COc1ccc(C2c3c(n(C)c4ccccc34)C(=O)N2CC(=O)Nc2ccccc2Cl)cc1` (stereo not given), the survival was 135%. Turning to `COc1ccccc1Nc1ncnc2c1nc1n2CCCCC1`, the survival is 133%. With `CCOc1ccc(CNS(=O)(=O)c2ccc3c(c2)CC(C)N3C(C)=O)cc1OC` (stereo not given), the survival is 70%. On to `O=S(=O)(c1ccccc1)c1nc(-c2ccccc2Cl)oc1N1CCCCCC1`, for which the survival was 14% (active).

Turning to `Cc1ccccc1CN1C(=O)C(O)(CC(=O)c2cccc(Br)c2)c2ccccc21` (stereo not given), the survival is 10% (active). Consider `Cc1ccc(Cn2c(CCNC(=O)C(C)C)nc3ccccc32)cc1`, for which the survival was 81%. The value for `CCn1c(CN2CCCCC2)nc2cc(NC(=O)COc3ccc(C(C)(C)C)cc3)ccc21` was 97%. To `Cc1cn(C)c(CC(=O)NCc2ccccc2)c1C(=O)O` belongs 80%.

As for `Cc1cc(OCCn2c(CCNC(=O)C3CCCCC3)nc3ccccc32)ccc1Cl`, the survival was 67%.

On to `CCn1cc(C(=O)Nc2ccccc2)c(=O)c2ccc(C)nc21`, for which the survival is 111%.

For `CC(C)OCCCNC(=O)Cc1ccc(NC(=O)N2CCCCc3ccccc32)cc1`, the survival is 77%.

As for `CCC1CCCCN1C(=O)c1sc(-n2nc(C)c(Cc3ccccc3)c2C)nc1C` (stereo not given), the survival is 72%.

On to `O=C(/C=C/c1ccc(Cl)cc1)N1CCC(c2nc3ccccc3o2)CC1`, for which the survival was 120%.

For `O=C(CSc1n[nH]c(-c2ccc(F)cc2)n1)NCCc1ccccc1`, the survival is 120%.

For the compound `Cc1ccccc1Cn1c(=O)n(CCCCC(=O)NCCc2ccccc2)c(=O)c2ccccc21`, the survival was 103%. In the case of `CN1/C(=C2/SC(=O)N(Cc3ccccc3)C2=O)Sc2ccccc21`, the survival was 118%. To `O=C(Nc1c(C(=O)N2CCN(c3ccccc3)CC2)oc2ccccc12)c1ccco1` belongs 10% (active); to `Cc1ccc(CN2CCCn3nc(C(=O)NC(C)C)cc3C2=O)cc1`, -2% (active). As for `COc1ccc(NC(=O)C(C)Sc2cc(-c3ccccc3)nc(C)n2)cc1Cl` (stereo not given), the survival was 81%. For the compound `COc1ccc(-c2ccc(-c3noc(-c4cc(OC)cc(OC)c4)n3)c(OC)n2)cc1`, the survival is 49%.
